Source: ChEMBL document CHEMBL3988442, “University of Dundee, Small-Polar-MMV Screening Library” (2021)

Target: AMP-activated protein kinase, AMPK (Homo sapiens) (UniProt P54646+O43741+P54619+Q9UGJ0+Q9Y478+Q13131+Q9UGI9)
Assay: AMP-dependent Kinase enzyme assay. An in vitro enzyme assay that detects ADP turnover that is directly proportional to AMPK activity. This uses naive AMPK that is activated during the assay with MK-8722
Assay type: functional
Set-up: scale not given: direction of the effect not stated beside the values
Conditions: 30 µM

| SMILES | Percent Effect [%] |
| --- | --- |
| C[C@@H]1CN(C(=O)Cn2ccc3ncccc3c2=O)C[C@H](C)O1 | -2.09 |
| CC(=O)N1CCC(c2ncc(C(=O)Nc3ccccc3)c(C)n2)CC1 | 25 |
| CN(CCc1ncnn1-c1ccccc1Cl)C1CCS(=O)(=O)C1 (stereo not given) | -10 |
| COc1ccc(O)c(C(=O)NCC2CCCN(C3CCOCC3)C2)c1 (stereo not given) | 12.5 |
| O=S1(=O)NC(C2CCCN(S(=O)(=O)N3CCCC3)C2)=Nc2ccccc21 (stereo not given) | 13.9 |
| O=C(NCc1nc[nH]n1)c1cc(COc2cccc(F)c2)[nH]n1 | 2.9 |
| CCn1cnnc1CNS(=O)(=O)N1CCCC1c1ccco1 (stereo not given) | -5.92 |
| Cc1cncc(C2CCN(Cc3ccc(S(C)(=O)=O)cc3)CC2)n1 | 5.76 |
| Cc1nc(-n2nc(-c3cccs3)cc2N)[nH]c(=O)c1C | -14.4 |
| CC(C)N(CCO)C(=O)c1cc(COc2ccc3c(c2)CCCC3)on1 | -2.41 |
| CCC(O)CNC(=O)c1cc(COc2ccc(OC)cc2Cl)[nH]n1 (stereo not given) | 2.19 |
| CC(C)(C)SCCN1CC(=O)N2CC[C@@H](O)C[C@H]2C1=O | 3.02 |
| COC(CNC(=O)CNC(=O)c1ccccc1)c1cccc(Cl)c1 (stereo not given) | 4.84 |
| Cc1cc(-c2cnc(N3CCCC(C)C3)nc2C(C)C)on1 (stereo not given) | 10.4 |
| C[C@@H]1CN(c2ccc(Cl)cn2)CC[C@@]1(O)C1CCOCC1 | 5.56 |
| CCC(NC(=O)c1cnc(N(C)C)nc1C)c1ccncc1 (stereo not given) | 0.963 |
| CCOc1ccccc1CN(C)C(C)c1nc(-c2cccnc2)no1 (stereo not given) | 1.83 |
| CC(C)(C)c1n[nH]cc1CNC1CCC(O)CC1 (stereo not given) | -0.675 |
| COc1cc(N2CCN(Cc3ccsc3)C(CCO)C2)nc(N)n1 (stereo not given) | -5.18 |
| Cc1ccccc1C(=O)NC[C@@H]1CCN(C(=O)c2cscn2)C[C@H]1O | 1.22 |

| SMILES | Percent Effect [%] |
| --- | --- |
| Cc1nccn1[C@@H]1CC[C@@H](N(C)S(=O)(=O)c2cccc(F)c2)[C@H]1O | 28.1 |
| COc1c(C)cnc(CN2CCCC2c2noc(C3CC3)n2)c1C (stereo not given) | -14.3 |
| Cc1noc(C2CCCN(Cn3cc(Cl)cn3)C2)n1 (stereo not given) | 10.4 |
| Cc1cc(NC(=O)CO)nn1-c1ccc(Cl)cc1Cl | -3.56 |
| CCc1nc(C)c(CN2CCOC(Cc3ccccc3Cl)C2)[nH]1 (stereo not given) | -2.77 |
| O=C(c1cncc(NCC2COc3ccccc3C2)n1)N1CCOCC1 (stereo not given) | 7.56 |
| CC(c1ccc(F)cc1F)N1CCN(CCC(=O)O)CC1 (stereo not given) | 8.21 |
| Cn1cc(S(=O)(=O)NCCc2ccsc2)cn1 | 13.7 |
| Cc1cc(CNC(=O)NCCC(=O)N2CCCc3ccccc32)no1 | -5.1 |
| CCn1c(C2CCNCC2)nn(CCn2ccc(C)n2)c1=O | 5.45 |
| Cc1ccsc1C(CNC(=O)c1cc(=O)[nH]c(=O)[nH]1)N(C)C (stereo not given) | 3.78 |
| CNC(=O)c1sc2ncccc2c1C1CCN(C(=O)CCOC)C1 (stereo not given) | 21.5 |
| CC(C)(N)C(=O)N1CCCC(C(=O)c2ccc(C(C)(C)C)cc2)C1 (stereo not given) | 17.9 |
| CCN(CC)S(=O)(=O)c1ccc(NC(=O)C(C)(C)C)cc1 | 3.46 |
| CC(C)COc1cncc(N(C)C2CCN(c3ncccn3)CC2)n1 | 7.4 |
| O=C(CCn1ccnc1)N1CCC(c2nnc(-c3ccccn3)o2)CC1 | 1.44 |
| CCNC(=O)c1ccc(NC(=O)N(C)Cc2cccn2C)c(C)c1 | 12.2 |
| CCCc1ccc(CN2CCC3(CC2)CNC(=O)C3)o1 | 18.2 |
| Cc1ccc(C(=O)NCc2ccnc(C3CCCOC3)n2)s1 (stereo not given) | 7.88 |
| CCc1ccc(N2CCC(NS(=O)(=O)N(CC)CC)CC2)cc1 | 1.78 |
